Several values for one entry are separate records, joined by “and”; a condition that tells them apart may be missing. Identical values can stand only once. Records with an inconclusive call do not appear. A number with no mark means an inactive call. Activity calls are given as the source filed them. Calls come from the whole dose curve; as a rule, active = well fitted activation curve with a large enough effect; inconclusive = small, poorly fitted or top-dose-only effect; inactive = no such curve, though single readings can be large or run the other way.
Potency is the fitted concentration of half-maximal effect.

Sequence of Cellular tumor antigen p53 (Homo sapiens) (P04637 whole entry, looked up): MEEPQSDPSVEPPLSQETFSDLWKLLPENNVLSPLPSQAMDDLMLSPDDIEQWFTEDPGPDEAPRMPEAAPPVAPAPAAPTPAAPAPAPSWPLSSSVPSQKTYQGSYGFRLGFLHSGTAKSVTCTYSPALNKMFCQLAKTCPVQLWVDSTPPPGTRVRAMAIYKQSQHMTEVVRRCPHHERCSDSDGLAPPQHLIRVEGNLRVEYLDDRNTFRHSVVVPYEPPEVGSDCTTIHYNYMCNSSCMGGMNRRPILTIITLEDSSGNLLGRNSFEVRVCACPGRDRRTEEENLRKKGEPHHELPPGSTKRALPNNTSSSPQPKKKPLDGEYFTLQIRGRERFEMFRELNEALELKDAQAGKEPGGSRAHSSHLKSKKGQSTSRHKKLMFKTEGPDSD

This test addresses Cellular tumor antigen p53 (Homo sapiens) (UniProt P04637). The experiment in a line: Primary qHTS for small molecule compounds that upregulate eGFP-tagged delta133p53alpha (in N-terminal) cells. (AID 2060322).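 For activation: cells pre-induced with doxycycline then dosed without doxycycline; series mostly up to about 56 µM; 0% = DMSO vehicle and 100% = reference activator.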 Note: nearly all actives have a fitted effect of over 75% in size. Particulars: NCI-H358 eGFP-delta133p53alpha fluorescence, 24 h; activation: stronger effect = higher value. The source says:
Assay Development and Screening Technology
National Center for Advancing Translational Sciences (NCATS),
National Institute of Health (NIH), Rockville, Maryland
Cellular senescence (CS) is one of the hallmarks of aging and age-related diseases. Senescent cells are characterized by an irreversible growth arrest, an increase in senescence-associated beta-galactosidase (SA-beta-gal) activity and p16INK4a expression, an activation of the DNA damage response pathways, and the emergence of a senescence-associated secretory phenotype (SASP).
Delta133p53alpha, a human/primate-specific p53 protein isoform, delays or inhibits the induction of CS and SASP in various types of human cells, including progeria-derived fibroblasts, primary normal astrocytes, and CD8+ T lymphocytes. Induction of delta133p53alpha with small molecule compounds may provide therapeutic opportunities for inhibition of senescence/SASP-associated pathologies in progeria syndromes, astrocyte-mediated neuroprotection in neurodegenerative diseases, and possibly prevention and treatment of a wider range of senescence- and aging-associated diseases.
Here we report the development and validation of a cell-based quantitative high throughput screening (qHTS) assay in 1,536-well format. This qHTS assay uses the NCI-H358 cell line with doxycycline-inducible expression of enhanced green fluorescent protein (eGFP)-tagged delta133p53alpha, which allows efficient and highly quantitative measurement of the protein levels.
PROTOCOL TABLE (as described by Inglese J, Shamu CE and Guy RK. 2007)
SEQUENCE No. (e.g., 1, 2, 3, etc.); […] (e.g., Cells, Incubation, Reagent, etc.); VALUE; DESCRIPTION.
1; Cells; 4uL; 800 doxycycline treated cells / well in doxycycline-free media, 1536-well black, clear-bottom low base Aurora microplates.
2; Compounds; 23 nL; Kalypsis pin tool (Wako) equipped with 1536-well pin heads, 5-azacytidine positive control.
3; Incubation; 24 hr; 37C, 5% CO2; 95% relative humidity.
4; Aspiration; 1x; BioTek EL406 washer dispenser (Agilent).
5; Fixing; 3.5% paraformaldehyde, BioTek EL406 washer dispenser (Agilent).
6; Washing; 1x PBS; BioTek EL406 washer dispenser (Agilent).
7; Nuclei staining; 1:1000 dilution of Hoechst 33342 (Thermofisher), BioTek EL406 washer dispenser (Agilent).
8; Incubation; 20 min; in the dark at room temperature.
9; Washing; 2x, 1x PBS (ThermoFisher), BioTek EL406 washer dispenser (Agilent).
10; Reagent; 10 uL; 1x PBS per well, sealed with clear adhesive tape.
NOTES (numbers refer to sequence numbers above).
1. NCI-H358 cells expressing eGFP-tagged delta133p53alpha were grown in T75 culture flasks and treated with doxycycline for 24h, at 10 ng/ml for eGFP-D133p53a cells (N-terminal cell) and 100 ng/ml for D133p53a-eGFP cells (C-terminal cells). Cells were trypsinized, counted using a Counted 3 Automated Cell Counter (Thermo Fisher), and diluted to a concentration of 200,000 cells/ml. A Multidrop Combi Reagent Dispenser (ThermoFisher) was used to dispense 800 cells/well in […] of doxycycline-free media, into 1536-well black/clear bottom low base plates (AuroraMicroplates).
2. After plating cells, 23 nl of compound library, DMSO vehicle control or positive control (5-azacytidine) were transferred by Pin Tool (Wako). The plate map layout was the same for each plate: (column 1) non-doxycycline treated cells + DMSO vehicle control; (column 2) doxycycline treated cells + DMSO vehicle control baseline; (column 3) doxycycline treated cells + positive control 57.5 uM final concentration 5-azacytidine; (column 4) doxycycline treated cells + serial dilution of 5-azacytidine, 16-point 1:2 titration spanning 1.8 nM to […] final concentration; (columns 5-48) doxycycline treated cells + titration of library compounds.
3. Cells were incubated at 37 °C, 5 % CO2, 95% RH with breathable metal lid for 24h.
4-10. […] After two washes, 10 ul of 1X PBS (Thermo Fisher) was dispensed to each well. Clear adhesive plate seals (VWR) were applied and plates stored at 4 °C.
11. […]
In general terms: qHTS replaces the single test concentration by a dilution series.
For `O=C(O)C1=CCCNC1`, the activation is -16.6%.
As to `CN1CCC(=C2c3ccccc3C=Cc3ccccc32)CC1`, the activation was -15.3% and 19.5% and -34.1%.
The same measure, in the same setting: the same measure for `COc1cc2c(cc1OC)C(C(C(=O)N(CCc1ccc(OC)c(OC)c1OC)CCc1ccc(OC)c(OC)c1OC)c1ccccc1)=NCC2` (stereo not given): 3.95%.
The same measure, in the same setting: to `Cc1nc(C#Cc2ccnc(Cl)c2)c(C)n1-c1ccc(OC(F)(F)F)cc1` belongs -7.16%; to `COc1ccc(CCO[C@@H]2O[C@H](CO[C@@H]3OC[C@H](O)[C@H](O)[C@H]3O)[C@@H](O)[C@H](O)[C@H]2O)cc1`, -20.6%; to `CCNC(=O)/C=C/c1cccc(Br)c1`, -10.9%.
The same measure, in the same setting: to `C=C1C(=O)OC2/C=C(\CO)CC/C=C(\C=O)C(OC)C(OC(=O)C(C)CC)C12` (stereo not given) belongs -6.11%; to `CCCC(CCC)C(=O)Nc1ccn([C@@H]2O[C@H](CO)[C@@H](O)C2(F)F)c(=O)n1`, -16.2%; to `CN(C)CCC=C1c2ccccc2C=Cc2ccccc21`, 5.02% and 17.3%.
As to `CC[C@@H]1Cc2cc(O)ccc2C2=C1c1ccc(O)cc1C[C@H]2CC`, the activation was -56%.
As for `CC(=O)O[C@H]1CC2C(COC(=O)CC(C)C)=CO[C@@H](OC(=O)CC(C)C)C2[C@]12CO2` (stereo not given in full), the Potency was 10.4 µM (active).
Take `COc1cc(/C=C/C(=O)O)ccc1O[C@@H]1O[C@H](CO)[C@@H](O)[C@H](O)[C@H]1O[C@@H]1OC[C@](O)(CO)[C@H]1O`: the activation was -13%.
Same read-out and setting: to `CCOC(=O)N1CCN([N+]([O-])=NOc2cc(ON=[N+]([O-])N3CCN(C(=O)OCC)CC3)c([N+](=O)[O-])cc2[N+](=O)[O-])CC1` belongs 5.87%; to `C[C@@H]1CC[C@]2(C(=O)O[C@@H]3O[C@H](CO)[C@@H](O)[C@H](O)[C@H]3O)CC[C@]3(C)C(=CCC4[C@@]5(C)C[C@@H](O)[C@H](O)C(C)(C)C5CC[C@]43C)C2[C@]1(C)O` (stereo not given in full), -17.6%.
In the case of `CC(C)(O)CNc1nc(Nc2ccnc(C(F)(F)F)c2)nc(-c2cccc(C(F)(F)F)n2)n1`, the activation was -5% and -21.6%.
Still for that read-out and setting: the same measure for `C=CC(C)(O)CC/C=C(\C)C(=O)O[C@@H]1[C@@H](O)[C@H](OC(C)(C=C)CC/C=C(\C)C(=O)O)O[C@H](CO)[C@H]1OC(=O)/C(C)=C/CCC(C)(O)C=C` (stereo not given in full): 9.92%; for `CC(C)C[C@@H]1NC(=O)[C@@H]2C[C@@]34C[C@@H]5[C@@]6(C)CCCC(C)(C)C6CC[C@@]5(C)N(c5ccccc53)[C@H]4N2C1=O` (stereo not given in full): 3.82%; for `O=C(Nc1ccccc1-c1cn2c(CN3CCNCC3)csc2n1)c1cnc2ccccc2n1`: -29.5%.
As for `C=CCNc1c(O)cc2c(O)c1C[C@@H](C)C[C@H](OC)[C@@H](O)[C@@H](C)C=C(C)[C@H](OC(N)=O)[C@@H](OC)C=CC=C(C)C(=O)N2`, the activation is 1.58%.
The same measure, in the same setting: the same measure for `O=C(O)CC1CCCc2ccccc2C1O` (stereo not given): 5.92%.
Same read-out and setting: the same measure for `CC1(C)S[C@H]2[C@H](NC(=O)[C@@H](N)c3ccc(O)cc3)C(=O)N2[C@@H]1C(=O)O`: -5.39%; for `CC(C)(C)c1ccc(C(=O)Nc2cn3cc(-n4ccnc4)ccc3n2)cc1`: 1.79%.
Turning to `CN(C)C(=O)NC1CCC(CCN2CCN(c3cccc(Cl)c3Cl)CC2)CC1` (stereo not given), the activation was -1.91%.
Turning to `COc1ccc(/C=C/C(=O)O[C@@H]2[C@@H](O)[C@H](C)O[C@@H](OC3C4C=COC(O[C@@H]5O[C@H](CO)[C@@H](O)[C@H](O)[C@H]5O)C4C4(CO)OC34)[C@@H]2O)cc1OC` (stereo not given in full), the activation is -13%.
Same read-out and setting: the same measure for `CCc1cnc(N2CCC(c3nc(COc4ccc(-n5cnnn5)cc4)cs3)CC2)nc1`: 2.86%.
Same read-out and setting: the same measure for `CC(C)c1ccc2oc3nc(N)c(C(=O)O)cc3c(=O)c2c1`: 16.6% and 7.34%.
As for `NC(=O)c1cnccn1`, the activation was -1.69% and -18.4% and -16.9%.
The same measure, in the same setting: to `CO[C@@H]1[C@@H](O[C@H]2O[C@@H](C)[C@H](O[C@@H]3C[C@](C)(O)[C@H](O)[C@@H](C)O3)[C@@H](N(C)C)[C@@H]2O)[C@@H](CC=O)C[C@@H](C)[C@@H](O[C@H]2CC[C@H](N(C)C)[C@H](C)O2)/C=C/C=C/C[C@@H](C)OC(=O)C[C@H]1O` belongs -1.43%.
Same read-out and setting: to `N[C@@H]1c2cccnc2[C@H](OC(=O)N2CCC(n3c(=O)[nH]c4ncccc43)CC2)CC[C@H]1c1cccc(F)c1F` belongs -10.5%; to `O=[N+]([O-])c1cccc(S(=O)(=O)NCCNS(=O)(=O)c2cccc([N+](=O)[O-])c2)c1`, 24.3%; to `OCC1OC(Oc2cc(O)c3c(c2)OC(c2ccc(O)cc2)C(O)C3)C(O)C1O` (stereo not given), -25.2%.
The same measure, in the same setting: to `CCOC1OC(=O)C[C@H]1NC(=O)[C@@H]1CCCN1C(=O)[C@@H](NC(=O)c1ccc(N)c(Cl)c1)C(C)(C)C` (stereo not given in full) belongs 110%; to `C/C=C/CCC1Cc2cc(O)c(CCCC)c(O)c2C(=O)O1` (stereo not given), -16%; to `CCOC(=O)N[C@@H]1CC[C@@H]2[C@@H](C1)C[C@H]1C(=O)O[C@H](C)[C@H]1[C@@H]2C=Cc1ccc(-c2cccc(F)c2)cn1`, 8.14%.
`Cc1c(F)cc2c(=O)c(C(=O)O)cn3c2c1CCC3C` (stereo not given): the activation was 16.7%.
The same measure, in the same setting: the same measure for `O=C(CC(c1ccccc1)c1ccccc1)N1CCN(C(c2ccccc2)c2ccccc2)CC1`: 2.86%.
As to `CC(/C=C/C1(O)C(C)(C)CC(O)CC1(C)O)OC1OC(CO)C(O)C(O)C1O` (stereo not given), the activation is -5.34%.
Same read-out and setting: the same measure for `Cc1cccc(C#Cc2cc(F)cc(C#N)c2)n1`: -6.68%; for `O=C(O)C1(c2ccc(-c3ccc(Cl)c(Cl)c3)c(F)c2)CC1`: -12.9%.
Consider `c1cc(-c2cnn3cc(-c4ccc(N5CCNCC5)cc4)cnc23)c2cccnc2c1`, for which the Potency is 15.1 µM (active).

(Values after PubChem BioAssay (NCATS).)
